From PubChem BioAssay (NCI)
About 83,000 compounds went through this panel and 20% of them were active in at least one assay; those are over-represented in the sample as a whole.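 96-well plates, one dose, 48 hours. Percent growth reported; active if below 10.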 Values without a mark were called inactive. Active and inactive are the calls of the source.

Experiments:
Test in all cases: NCI-60 one-dose screen, 48 h (100 = growth as untreated, 0 = no growth, -100 = all killed)
Conditions in all cases: 10 µM unless noted
SR leukemia = test system: SR leukemia
RPMI-8226 leukemia = test system: RPMI-8226 leukemia
OVCAR-8 ovarian = test system: OVCAR-8 ovarian
OVCAR-5 ovarian = test system: OVCAR-5 ovarian
OVCAR-4 ovarian = test system: OVCAR-4 ovarian
SK-OV-3 ovarian = test system: SK-OV-3 ovarian
IGROV1 ovarian = test system: IGROV1 ovarian
OVCAR-3 ovarian = test system: OVCAR-3 ovarian
HS 578T breast = test system: HS 578T breast
NCI/ADR-RES ovarian = test system: NCI/ADR-RES ovarian

SMILES | growth (SR leukemia) | growth (RPMI-8226 leukemia) | growth (OVCAR-8 ovarian) | growth (OVCAR-5 ovarian) | growth (OVCAR-4 ovarian) | growth (SK-OV-3 ovarian) | growth (IGROV1 ovarian) | growth (OVCAR-3 ovarian) | growth (HS 578T breast) [%] | growth (NCI/ADR-RES ovarian) [%]
O=C(O)C(=Cc1c2ccccc2cc2ccccc12)C(=O)O | 102% | 103% | 104% | 112% | 117% | 107% | 111% | 118% | 106 | 98.3
O=C1Nc2cc(Cl)ccc2/C1=C/c1ccc(N2CCOCC2)s1 | 97% | 85.7% | 98.2% | 94.4% | 99.1% | 113% | 45.3% | 115% | 129 | 99.8
Cc1ccc(C2=NN(c3ccc(S(N)(=O)=O)cc3)C(c3cn(-c4ccccc4)nc3-c3ccccc3)C2)cc1 (stereo not given) | 11.7% | 39.7% | 86.3% | 115% | 105% | 93.4% | 88.5% | 56.1% | 96.6 | 90.6
CN1CCN(CCCOc2ccc3nc(Nc4ccc(C(F)(F)F)c(Cl)c4)ccc3c2)CC1 | -6.45% (active) | -6.92% (active) | 31.3% | 22.4% | 41.7% | 55.5% | 13.7% | -11.8% (active) | 16.3 | 20.4
O=[N+]([O-])c1cc(S(=O)(=O)OCC2CO2)ccc1Cl (stereo not given) | 1.01% (active) | 63.6% | 87.5% | 111% | 106% | 104% | 52.6% | 108% | 101 | 108
CN(C)c1ccc(/C=C\N=Nc2ccc(Br)cc2)cc1 | 21% | 50.2% | 46.5% | 76.6% | 65% | 92.8% | 66.7% | 67.9% | 102 | 52.3
COc1cc(C(=O)CCCl)ccc1O | 96.9% | 92% | 102% | 92.7% | 98.8% | 111% | 104% | 102% | 101 | 94.6
COc1cccc(NC(=O)Cn2cc3c(=O)oc4ccccc4c3n2)c1 | 110% | 97.9% | 112% | 113% | 92.8% | 113% | 97.1% | 99.1% | 104 | 100
Nc1nc(-c2cc3ccccc3o2)cc(=O)c(=O)[nH]1 | 90.9% | 95.7% | 107% | 105% | 102% | 96.7% | 100% | 102% | 88.2 | 109
Cc1ccc(S(=O)(=O)OCC(=O)Nc2ccc(C(=O)O)c(O)c2)cc1 | 45.7% | 92% | 97.7% | 102% | 86.9% | 127% | -17.7% (active) | 118% | 118 | 88
COc1ccc(Cn2cc(COc3cc(/C=C/C(=O)c4cc(OC)c(OC)c(OC)c4)ccc3OC)nn2)cc1 | 5.65% (active) | -2.32% (active) | 46.6% | 81.3% | 51% | 72% | 88.8% | 54.3% | 83.3 | 46.2
COc1cc(OC)c(C(=O)/C=C/c2ccc(C#N)cc2)c(OC)c1 | 6.75% (active) | 4.28% (active) | 11.7% | 41.8% | 32.8% | 17.2% | 14% | 8.04% (active) | 32 | 24.1
COc1ccc(S(=O)(=O)NCCNc2nccc(-c3c(-c4ccccc4)nc4sccn34)n2)cc1 | 12.8% | 27.4% | 26.7% | 73.8% | 27.8% | 23% | 6.6% (active) | 12.4% | 47 | 17.1
COc1ccc(OC)c(-c2ccc(-c3ccccc3N)c3[nH]c4ccccc4c23)c1 | 81.7% | 70.3% | 83.8% | 110% | 69.6% | 88.6% | 59.5% | 75.1% | 94.3 | 85.8
CN=S(=O)(NC(=O)c1ccc(Cl)cc1Cl)c1ccc(Br)s1 (stereo not given) | 94.3% | 98% | 97.6% | 95.3% | 103% | 111% | 101% | 109% | 97.8 | 99.3
CC(=O)Oc1cccc(OC(C)=O)c1OC(C)=O | 89.6% | 105% | 106% | 99.9% | 105% | 87% | 101% | 111% | 107 | 108
O=S(=O)(NCCNc1cc(-c2cn(-c3ccccc3)nc2-c2ccccc2)ccn1)c1ccc(F)cc1 | 79.3% | 72.5% | 83% | 106% | 85.6% | 92.1% | 98% | 94.7% | 87.3 | 81.3
O=c1cc(C2NCCc3c2[nH]c2ccccc32)c2c(ccc3ccccc32)o1 (stereo not given) | 51.3% | 73.6% | 60.1% | 78.3% | 62.3% | 5.15% (active) | 33.4% | 95.1% | 55.9 | 78.7
CC(C)C[C@H](NC(=O)[C@@H](Cc1ccccc1)n1ccc(Nc2ccccc2)cc1=O)B(O)O | 21% | -16% (active) | 8.16% (active) | 16% | 33.9% | 46.1% | -35.1% (active) | -61% (active) | 22.8 | 75
O=S(=O)(NCCCNc1cc(-c2cn(-c3ccccc3)nc2-c2cccc(O)c2)ccn1)c1cccc2ccccc12 | 13.9% | 7.85% (active) | 48.4% | 59.7% | 45.2% | 58.8% | 51% | 49.8% | – | 39.9
CCC(C)NCC(=O)O (stereo not given) | 93.5% | 90.1% | 110% | 96% | 105% | 106% | 110% | 111% | – | 110
CC(C)[C@H](CO)Nc1nc(Nc2ccc(C(=O)NCCNS(=O)(=O)c3cccc4c(N(C)C)cccc34)c(Cl)c2)c2ncn(C(C)C)c2n1 | -10.7% (active) | -41.9% (active) | 9.87% (active) | 49.4% | 41.8% | 72.8% | -13.7% (active) | 20.2% | – | 94.5
Nc1c(C(=O)Nc2cccc([N+](=O)[O-])c2)sc2nc3c(cc12)C(O)CCC3 (stereo not given) | 21% | 52% | 82.3% | 78.7% | 80.2% | 46.3% | 52.5% | 33.1% | 71.8 | 47.8
COc1cccc(-n2cc(-c3nc(Cl)c4ccccc4n3)nn2)c1 | 97.9% | 97.7% | 109% | 109% | 98.7% | 117% | 96.5% | 105% | 110 | 97.4
COc1cccc(/C=C/C(=O)c2sc(Nc3ccc(O)cc3)nc2C)c1 | 35.8% | 4.79% (active) | 99.4% | 111% | 96.9% | 103% | 88.1% | 75.7% | 103 | 99
COc1cc(-c2csc(NC(=O)c3cc(C(F)(F)F)cc(C(F)(F)F)c3)n2)cc(OC)c1OC | 40.4% | 14.1% | 25.5% | 60.1% | 23.4% | 35.4% | 46% | 10.6% | – | 16.2
C=C1C(=O)O[C@H]2[C@H]1CC/C(Cn1cc(-c3ccsc3)nn1)=C\CC[C@@]1(C)O[C@@H]21 | 3.37% (active) | -43.2% (active) | -4.45% (active) | -18.3% (active) | -46.6% (active) | 83.1% | -16% (active) | -94.8% (active) | 28.2 | 32
NC(=O)NC(=O)/C=C/C(=O)OCCCl | 96.8% | 93.3% | 90.7% | 96.9% | 107% | 105% | 109% | 106% | – | 109
